Measurements taken from PubChem BioAssay (EPA / NIEHS).
Calls of active or inactive are those of the source. The calls were made as follows: active = hit-call score of the fitted dose curve at least 0.9, where 1 is the maximum; inactive = score below 0.9.

How the values were obtained:
[1] = BSK_CASM3C_SRB: Viability Assessment in the BioMAP Diversity Plus: CASM3C Assay (AID 2283050); settings: primary human coronary artery smooth muscle cells;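 also: cells exposed to compound for 24 h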
[2] = read-out: Thrombomodulin, THBD (gene 7056); assay: BSK_CASM3C_Thrombomodulin: BioMAP Diversity Plus: CASM3C Assay for Thrombomodulin Biomarker Activity (AID 2283051); settings: primary human coronary artery smooth muscle cells; actives raise or lower the signal;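 also: thrombomodulin protein level measured by ELISA 24 h after dosing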
[3] = read-out: Tissue Factor, F3 (gene 2152); assay: BSK_CASM3C_TissueFactor: BioMAP Diversity Plus: CASM3C Assay for Tissue Factor Biomarker Activity (AID 2283052); settings: primary human coronary artery smooth muscle cells; actives raise or lower the signal;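 also: cell surface tissue factor protein level read by ELISA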
[4] = read-out: Interferon-gamma inducible Protein 10 (IP10), CXCL10 (gene 3627); assay: BSK_hDFCGF_IP10: BioMAP Diversity Plus: hDFCGF Assay for Interferon-gamma inducible Protein 10 (IP10) Biomarker Activity (AID 2283053); settings: primary human foreskin fibroblasts; actives raise or lower the signal
Method in brief: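 Chemical-treated human skin fibroblasts (primary) were sampled at 24 h for IP-10 by ELISA. Both increases and decreases relative to DMSO were scored.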

[5] = read-out: Urokinase-type plasminogen activator receptor (uPAR), PLAUR (gene 5329); assay: BSK_CASM3C_uPAR: BioMAP Diversity Plus: CASM3C Assay for Urokinase-type plasminogen activator receptor (uPAR) Biomarker Activity (AID 2283054); settings: primary human coronary artery smooth muscle cells; actives raise or lower the signal;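 also: cell-surface uPAR protein level quantified by ELISA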
[6] = read-out: Vascular cell adhesion molecule 1 (VCAM1), VCAM1 (gene 7412); assay: BSK_CASM3C_VCAM1: BioMAP Diversity Plus: CASM3C Assay for Vascular cell adhesion molecule 1 (VCAM1) Biomarker Activity (AID 2283055); settings: primary human coronary artery smooth muscle cells; actives raise or lower the signal;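 also: VCAM-1 protein level quantified by ELISA on the cells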
[7] = read-out: Collagen III, COL3A1 (gene 1281); assay: BSK_hDFCGF_CollagenIII: BioMAP Diversity Plus: hDFCGF Assay for Collagen III Biomarker Activity (AID 2283056); settings: primary human foreskin fibroblasts; actives raise or lower the signal
Method in brief: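 Human foreskin fibroblast primary cultures sampled 24 h after dosing; Collagen III quantified by ELISA. Signal fitted bidirectionally against DMSO baseline.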

[8] = read-out: Epidermal growth factor receptor (EGFR), EGFR (gene 1956); assay: BSK_hDFCGF_EGFR: BioMAP Diversity Plus: hDFCGF Assay for Epidermal growth factor receptor (EGFR) Biomarker Activity (AID 2283057); settings: primary human foreskin fibroblasts; actives raise or lower the signal
Method in brief: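 Cell-based multiplexed assay in primary human foreskin fibroblasts. EGFR is read by ELISA 24 h after treatment and compared with DMSO controls.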

[9] = read-out: Interleukin-8 (IL8), CXCL8 (gene 3576); assay: BSK_hDFCGF_IL8: BioMAP Diversity Plus: hDFCGF Assay for Interleukin-8 (IL8) Biomarker Activity (AID 2283058); settings: primary human foreskin fibroblasts; actives raise or lower the signal
Method in brief: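 Primary human foreskin fibroblasts (hDFCGF system) dosed with chemical; IL-8 measured by ELISA 24 hours later. Bidirectional curve fitting relative to DMSO baseline; cytotoxicity tracked in parallel cultures by SRB total protein staining.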

[10] = BSK_hDFCGF_Proliferation: Cell Proliferation Assessment in the BioMAP Diversity Plus: hDFCGF Assay (AID 2283059); settings: primary human foreskin fibroblasts;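 also: curves fitted for both rise and fall of signal versus DMSO baseline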
Method in brief: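 Steps: dose primary human dermal fibroblasts (foreskin); […] fix in 10% TCA; stain with 0.1% SRB; read 560 nm; fit gain or loss of signal against DMSO.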

[11] = read-out: TIMP metallopeptidase inhibitor 1 (TIMP1), TIMP1 (gene 7076); assay: BSK_hDFCGF_TIMP1: BioMAP Diversity Plus: hDFCGF Assay for TIMP metallopeptidase inhibitor 1 (TIMP1) Biomarker Activity (AID 2283062); settings: primary human foreskin fibroblasts; actives raise or lower the signal
Method in brief: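 Human foreskin fibroblast primary cultures dosed for 24 h; secreted/surface TIMP-1 quantified by ELISA. Bidirectional curve fitting against DMSO baseline; cytotoxicity tracked in parallel cultures by SRB total-protein staining.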

[12] = read-out: Monokine induced gamma interferon (MIG), CXCL9 (gene 4283); assay: BSK_hDFCGF_MIG: BioMAP Diversity Plus: hDFCGF Assay for Monokine induced gamma interferon (MIG) Biomarker Activity (AID 2283063); settings: primary human foreskin fibroblasts; actives raise or lower the signal
Method in brief: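 MIG/CXCL9 measured by ELISA 24 h after dosing primary human skin fibroblasts. Activity fitted in both directions against DMSO controls. Cytotoxicity was checked in parallel cultures by SRB staining read at 560 nm.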

[13] = read-out: Matrix Metallopeptidase 1 (MMP1), MMP1 (gene 4312); assay: BSK_hDFCGF_MMP1: BioMAP Diversity Plus: hDFCGF Assay for Matrix Metallopeptidase 1 (MMP1) Biomarker Activity (AID 2283064); settings: primary human foreskin fibroblasts; actives raise or lower the signal
Method in brief: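 Human foreskin fibroblasts exposed to chemical for 24 h; MMP1 detected by ELISA, with DMSO as baseline for bidirectional fitting.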

[14] = read-out: Vascular cell adhesion molecule 1 (VCAM1), VCAM1 (gene 7412); assay: BSK_hDFCGF_VCAM1: BioMAP Diversity Plus: hDFCGF Assay for Vascular cell adhesion molecule 1 (VCAM1) Biomarker Activity (AID 2283065); settings: primary human foreskin fibroblasts; actives raise or lower the signal;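 as to AC50: VCAM-1 protein level quantified by ELISA after 24 h chemical exposure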
Method in brief: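 Human foreskin fibroblast primary cells dosed with chemical, VCAM-1 measured by ELISA at 24 h. Bidirectional curve fitting relative to DMSO as negative control/baseline.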

[15] = read-out: Plasminogen activator inhibitor-1 (PAI1), SERPINE1 (gene 5054); assay: BSK_hDFCGF_PAI1: BioMAP Diversity Plus: hDFCGF Assay for Plasminogen activator inhibitor-1 (PAI1) Biomarker Activity (AID 2283066); settings: primary human foreskin fibroblasts; actives raise or lower the signal
Method in brief: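 Human skin fibroblast cultures receive chemical for 24 h before PAI-1 is measured by ELISA; signal changes are fitted bidirectionally against DMSO-treated wells.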

[16] = read-out: Intercellular Adhesion Molecule 1 (ICAM1), ICAM1 (gene 3383); assay: BSK_KF3CT_ICAM1: BioMAP Diversity Plus: KF3CT Assay for Intercellular Adhesion Molecule 1 (ICAM1) Biomarker Activity (AID 2283067); settings: primary human keratinocytes with fibroblasts; actives raise or lower the signal
Method in brief: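 Human keratinocyte–foreskin fibroblast co-culture was treated for 24 h. Cell-surface ICAM-1 was quantified by ELISA, fitted bidirectionally relative to DMSO. Cytotoxicity was checked in parallel cultures by SRB total-protein staining.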

[17] = read-out: Interferon-gamma inducible Protein 10 (IP10), CXCL10 (gene 3627); assay: BSK_KF3CT_IP10: BioMAP Diversity Plus: KF3CT Assay for Interferon-gamma inducible Protein 10 (IP10) Biomarker Activity (AID 2283068); settings: primary human keratinocytes with fibroblasts; actives raise or lower the signal
Method in brief: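 KF3CT co-culture (keratinocytes + foreskin fibroblasts), 24 h compound, IP-10 by ELISA; bidirectional fit vs DMSO baseline.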

[18] = BSK_KF3CT_SRB: Viability Assessment in the BioMAP Diversity Plus: KF3CT Assay (AID 2283069); settings: primary human keratinocytes with fibroblasts;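 also: read 24 h after compound addition; fitted for both signal gain and loss against DMSO baseline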
Method in brief: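 Overt cytotoxicity is assessed as total protein by sulforhodamine B staining in parallel human skin co-cultures at 24 h after dosing. DMSO serves as negative control and baseline.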

Measured: AC50

CCCCC(CC)COC(=O)c1ccccc1C(=O)OCC(CC)CCCC (stereo not given)
active: [4] 16.6 µM | [10] 4.85 µM | [17] 15.1 µM
inactive: all other assays above

O=C(O)COc1nc(Cl)c(Cl)cc1Cl
inactive: all assays above

CC(C)C1(C)N=C(c2nc3ccccc3cc2C(=O)O)NC1=O (stereo not given)
inactive: all assays above

CCc1nn(C)c(C(=O)NCc2ccc(C(C)(C)C)cc2)c1Cl
active: [2] 13.2 µM | [4] 28.8 µM | [7] 20 µM | [9] 35.4 µM | [10] 20 µM | [11] 32.1 µM | [12] 33.7 µM | [13] 32.2 µM | [14] 20 µM | [15] 15.5 µM | [16] 32.9 µM | [17] 18.7 µM | [18] 32.4 µM
inactive: [1] | [3] | [5] | [6] | [8]

CC(C)Oc1cc(-n2nc(C(C)(C)C)oc2=O)c(Cl)cc1Cl
active: [2] 25.7 µM | [4] 29.8 µM | [10] 29.5 µM | [13] 5.65 µM | [14] 32 µM | [15] 24.4 µM | [17] 14.9 µM
inactive: all other assays above
